Measurements: PubChem BioAssay
The source made the active and inactive calls.

Columns and labels:
[1] = E. coli DRC41 culture turbidity changes, primary screen, E. coli filamentation inducer project, strain DRC41, OD650, 48 h (AID 1152);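 also: E. coli MC1000 strain DRC41 lacking acrAB efflux pump and sulA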; settings: E. coli DRC41 (acrAB sulA), higher = more signal, called active from +8 up or from −8 down
[2] = small-molecule binders of probe aLefty1, primary screen, biochemical, small-molecule microarray, 635/667 nm fluorescence (AID 1153); settings: higher = more signal;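 also: score merges spot fluorescence with signal-to-noise ratio from the scanned slide images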
[3] = PSAC antagonists in infected red cells, primary screen, cell-based, P. falciparum Indochina, OD700, 1 h (AID 1154); settings: P. falciparum Indochina infected RBC osmotic lysis, higher = more signal, called active from +8 up or from −8 down
[4] = PSAC antagonists in infected red cells, primary screen, cell-based, P. falciparum Indochina, OD700, 2 h (AID 1155);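 also: lysis reports solute entry through the parasite surface anion channel PSAC; channel blockers reduce lysis of infected cells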; settings: P. falciparum Indochina infected erythrocytes, osmotic lysis OD700; higher = more signal, called active from +8 up or from −8 down
[5] = osmotic lysis modulators in infected erythrocytes, primary screen, PSAC antagonist project, cell-based, P. falciparum Indochina, OD700, 3 h (AID 1156); settings: higher = more signal, called active from +8 up or from −8 down
[6] = PSAC antagonists in infected red cells, primary screen, cell-based, P. falciparum Indochina, OD700, 18 h (AID 1157); settings: P. falciparum Indochina infected erythrocytes, osmotic lysis OD700, 18 h; higher = more signal, called active from +8 up or from −8 down
[7] = modulators of S6 phosphorylation in cells, primary screen, cell-based, A549, cytoblot, luminescence, serum-stimulated (AID 1158); settings: A549 phospho-S6 cytoblot, 5 h, higher = more signal;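 also: serum-stimulated A549 lung adenocarcinoma cells; signal is phosphorylated S6 detected by cytoblot immunostaining with HRP secondary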
[8] = target: NADPH oxidase 2 (Homo sapiens) (UniProt P04839); test: NOX2-dependent H2O2 signal modulators, primary screen, NOX inhibitor project, cell-based, HEK293-NOX2, PMA-stimulated, Amplex Red fluorescence (AID 1159); settings: 45 min, higher = more signal, called active from +8 up or from −8 down; also: test concentration not given here
[9] = target: NADPH oxidase 4 (Homo sapiens) (UniProt Q9NPH5); test: NOX4-dependent H2O2 signal modulators, primary screen, NOX inhibitor project, cell-based, HEK293-NOX4, tetracycline-induced, Amplex Red fluorescence (AID 1160); settings: 45 min, higher = more signal, called active from +8 up or from −8 down
[10] = target: NADPH oxidase 5 (Homo sapiens) (UniProt Q96PH1); test: NOX5-dependent H2O2 signal modulators, primary screen, NOX inhibitor project, cell-based, HEK293-NOX5, Amplex Red fluorescence (AID 1161); settings: HEK293-NOX5, ionomycin, 45 min, higher = more signal
[11] = A549 cell viability effects, profiling panel, calcein-AM fluorescence, 48 h, basal (AID 1162); settings: higher = more signal; also: test concentration not given here
[12] = adipocyte viability effects, profiling panel, cell-based, 3T3-L1 adipocytes, calcein-AM fluorescence, 48 h, basal (AID 1163); settings: 3T3-L1 adipocytes viability, higher = more signal; also: test concentration not given here
[13] = HepG2 cell viability effects, profiling panel, calcein-AM fluorescence, 48 h, basal (AID 1164); settings: higher = more signal; also: test concentration not given here
[14] = MM1S cell viability effects, profiling panel, calcein-AM fluorescence, 48 h, basal (AID 1165); settings: higher = more signal;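 also: viability of MM1S multiple myeloma cells under basal unstimulated conditions; test concentration not given here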
[15] = basal RPMI8226 viability, no added stimulus, profiling panel, cell-based, calcein-AM fluorescence, 48 h, PK04 Diversity Set (AID 1166); settings: RPMI8226 myeloma viability, higher = more signal;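 also: cells grown under basal conditions without added stimulus; test concentration not given here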
[16] = basal HepG2 mitochondrial membrane potential changes, profiling panel, cell-based, JC-1 fluorescence, 24 h, 100 nL compound (AID 1167); settings: higher = more signal; also: test concentration not given here
[17] = basal 3T3-L1 adipocyte mitochondrial potential changes, profiling panel, cell-based, JC-1 fluorescence, 3T3-L1 adipocytes, 24 h, 100 nL compound (AID 1168); settings: JC-1 mitochondrial fluorescence, higher = more signal, called active from +8 up or from −8 down; also: test concentration not given here
[18] = basal RPMI8226 mitochondrial membrane potential changes, profiling panel, cell-based, JC-1 fluorescence, 24 h, 100 nL compound (AID 1169); settings: RPMI8226 myeloma, JC-1 mitochondrial potential fluorescence, higher = more signal; also: test concentration not given here
[19] = basal MM1S mitochondrial membrane potential changes, profiling panel, cell-based, JC-1 fluorescence, 24 h, 100 nL compound (AID 1170); settings: higher = more signal; also: test concentration not given here
[20] = A549 lung cancer cell viability effects, profiling panel, resazurin fluorescence, 24 h, PK04 Diversity Set (AID 1171); settings: higher = more signal, called active from +8 up or from −8 down; also: test concentration not given here

Chain of NADPH oxidase 2 (Homo sapiens) (P04839 whole entry, looked up): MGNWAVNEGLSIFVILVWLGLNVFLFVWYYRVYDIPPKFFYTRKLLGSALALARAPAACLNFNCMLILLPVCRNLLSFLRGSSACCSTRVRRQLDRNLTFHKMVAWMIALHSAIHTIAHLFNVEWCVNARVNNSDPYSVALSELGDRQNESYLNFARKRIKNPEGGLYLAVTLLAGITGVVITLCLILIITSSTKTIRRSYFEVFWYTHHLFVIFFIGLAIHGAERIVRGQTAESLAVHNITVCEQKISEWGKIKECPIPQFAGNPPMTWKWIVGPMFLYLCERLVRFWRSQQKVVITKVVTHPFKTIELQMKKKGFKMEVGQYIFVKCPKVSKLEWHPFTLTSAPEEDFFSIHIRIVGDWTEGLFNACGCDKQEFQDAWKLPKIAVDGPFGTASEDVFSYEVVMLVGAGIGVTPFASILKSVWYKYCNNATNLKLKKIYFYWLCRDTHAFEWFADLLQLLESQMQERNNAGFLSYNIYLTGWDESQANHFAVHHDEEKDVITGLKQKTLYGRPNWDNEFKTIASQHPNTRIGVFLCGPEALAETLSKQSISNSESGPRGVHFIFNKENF
Chain of NADPH oxidase 4 (Homo sapiens) (Q9NPH5 whole entry, looked up): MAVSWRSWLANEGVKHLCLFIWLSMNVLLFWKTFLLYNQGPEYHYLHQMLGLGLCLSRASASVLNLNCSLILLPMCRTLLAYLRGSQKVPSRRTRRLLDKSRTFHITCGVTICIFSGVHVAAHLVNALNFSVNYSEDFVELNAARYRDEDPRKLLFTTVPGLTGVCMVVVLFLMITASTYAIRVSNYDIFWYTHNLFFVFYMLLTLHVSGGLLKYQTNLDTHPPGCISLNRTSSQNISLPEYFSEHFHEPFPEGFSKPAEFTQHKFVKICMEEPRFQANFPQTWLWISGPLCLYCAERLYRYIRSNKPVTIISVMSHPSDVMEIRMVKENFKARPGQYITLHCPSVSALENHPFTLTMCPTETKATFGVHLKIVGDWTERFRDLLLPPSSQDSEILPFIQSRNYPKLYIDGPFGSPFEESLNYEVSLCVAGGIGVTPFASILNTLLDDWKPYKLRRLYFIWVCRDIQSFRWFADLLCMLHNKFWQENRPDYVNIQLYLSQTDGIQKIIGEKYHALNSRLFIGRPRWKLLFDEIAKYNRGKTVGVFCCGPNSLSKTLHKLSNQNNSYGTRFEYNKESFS
Chain of NADPH oxidase 5 (Homo sapiens) (Q96PH1 whole entry, looked up): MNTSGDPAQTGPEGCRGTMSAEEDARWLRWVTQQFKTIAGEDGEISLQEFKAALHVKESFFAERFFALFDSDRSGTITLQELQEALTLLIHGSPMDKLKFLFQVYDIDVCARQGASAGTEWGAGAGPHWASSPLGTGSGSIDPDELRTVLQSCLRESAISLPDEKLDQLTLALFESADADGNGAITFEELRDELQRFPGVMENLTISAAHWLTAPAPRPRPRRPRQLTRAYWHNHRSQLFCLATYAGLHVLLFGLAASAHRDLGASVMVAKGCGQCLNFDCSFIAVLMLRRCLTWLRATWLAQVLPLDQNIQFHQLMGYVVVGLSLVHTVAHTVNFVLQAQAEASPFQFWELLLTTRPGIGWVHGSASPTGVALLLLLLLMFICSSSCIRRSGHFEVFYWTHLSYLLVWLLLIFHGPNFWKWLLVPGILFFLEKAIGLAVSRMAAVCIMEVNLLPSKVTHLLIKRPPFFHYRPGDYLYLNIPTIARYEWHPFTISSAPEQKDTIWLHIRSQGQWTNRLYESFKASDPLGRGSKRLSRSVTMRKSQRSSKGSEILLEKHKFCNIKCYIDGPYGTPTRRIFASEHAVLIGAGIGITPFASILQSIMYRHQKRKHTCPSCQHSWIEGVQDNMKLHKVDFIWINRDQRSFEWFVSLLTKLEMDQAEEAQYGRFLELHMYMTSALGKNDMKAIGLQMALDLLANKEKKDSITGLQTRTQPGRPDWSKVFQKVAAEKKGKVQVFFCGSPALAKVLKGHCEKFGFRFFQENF

Structure (SMILES)	z-score [1]	composite z-score [2]	z-score [3]	z-score [4]	z-score [5]	z-score [6]	z-score [7]	z-score [8]	z-score [9]	z-score [10]	z-score [11]	z-score [12]	z-score [13]	z-score [14]	z-score [15]	z-score [16]	z-score [17]	z-score [18]	z-score [19]	z-score [20]
CC(C)NC(=O)[C@@]1(C)c2ccccc2C(=O)N(Cc2cc(C(F)(F)F)cc(C(F)(F)F)c2)[C@H]1c1ccc(CO)cc1	-0.204 (inactive)	0.0328	11.8 (active)	1.66 (inactive)	1.35 (inactive)	0.377 (inactive)	0.401	-1.13 (inactive)	0.154 (inactive)	0.685	1.25	-0.562	0.481	-0.137	-0.825	0.718	0.468 (inactive)	-0.382	-0.527	-0.558 (inactive)
CC1CC/C=C\[C@H]2OC34C=CCN(C(C)(C)C)C(=O)[C@H]3N(C(C)CO)C(=O)[C@@H]4C2C(=O)O1 (stereo not given in full)	-0.265 (inactive)	-0.0984	1.42 (inactive)	0.576 (inactive)	0.545 (inactive)	0.355 (inactive)	0.021	0.499 (inactive)	-0.812 (inactive)	1.65	0.593	-0.691	0.292	0.771	-0.192	-0.0168	-0.43 (inactive)	-0.164	-0.726	-0.388 (inactive)
CCc1cccc(NC(=O)O[C@H]2[C@H](OC(=O)Nc3ccccc3-c3ccccc3)[C@@H](OC(=O)Nc3ccccc3-c3ccccc3)[C@@H](OC)O[C@@H]2CO)c1	-1.5 (inactive)	0.419	3.37 (inactive)	0.995 (inactive)	-0.975 (inactive)	1.31 (inactive)	-0.84	-5.54 (inactive)	-1.18 (inactive)	-1.13	-4.21	0.175	-4.64	-3.46	-4.11	-1.11	1.66 (inactive)	-1.1	-1.91	-6.15 (inactive)
C=C(/C(=C/C[C@H](OC(C)=O)c1ccc(CO)o1)c1cc(C(=O)OC)ccc1OC)C(C)C	0.376 (inactive)	-0.0559	2.48 (inactive)	-1.22 (inactive)	2.6 (inactive)	-2.17 (inactive)	2.41	-1.66 (inactive)	-1.85 (inactive)	-2.34	-0.431	1.4	-0.812	-2.37	-2.03	0.256	1.13 (inactive)	0.104	-0.227	-0.369 (inactive)
O=C1O[C@H](c2ccccc2)[C@H](c2ccccc2)N2[C@H]1[C@@H](C(=O)N1CCCCCCC1)[C@]1(C(=O)Nc3ccc(C#CC4=CCCCC4)cc31)[C@H]2c1ccc(OCCO)cc1	2.72 (inactive)	2.88	10.2 (active)	0.658 (inactive)	1.08 (inactive)	-1.25 (inactive)	2.85	-0.708 (inactive)	0.14 (inactive)	-2.05	-0.733	1.67	-0.103	-0.0425	-1.4	-1.68	-5.35 (inactive)	-1.02	-0.729	-0.0973 (inactive)
Cc1ccc(S[C@]2(C(=O)NCCCN(C)C)CC(=O)N(Cc3cc(C(F)(F)F)cc(C(F)(F)F)c3)[C@@H]2c2ccc(CO)cc2I)cc1	0.272 (inactive)	1.37	3.48 (inactive)	1.12 (inactive)	-1.36 (inactive)	0.303 (inactive)	-0.232	1.28 (inactive)	-1.25 (inactive)	2.43	0.0371	-0.787	0.241	-2.19	-2	-0.547	0.669 (inactive)	-0.442	-2.03	-0.335 (inactive)
C=C[C@H](OC)[C@@H](OC(=O)Nc1ccc(OC)cc1)c1ccc(O)c(F)c1	0.496 (inactive)	0.0921	4.19 (inactive)	0.484 (inactive)	-0.433 (inactive)	0.253 (inactive)	-0.102	-1.5 (inactive)	1.1 (inactive)	5.13	-0.766	-0.501	-0.322	-2.06	-2.88	-2.39	0.313 (inactive)	-0.538	-0.933	-0.596 (inactive)
Cc1ccccc1C(O)C1C=CC2C(=O)N(c3ccccc3)C(=O)C2N1Nc1ccc(C(C)C)cc1 (stereo not given)	-1.6 (inactive)	0.317	1.85 (inactive)	1.05 (inactive)	0.918 (inactive)	0.974 (inactive)	-0.405	-1.22 (inactive)	-4.14 (inactive)	-4.42	-0.0475	-0.127	-0.169	-0.136	-0.727	-2.15	-1.8 (inactive)	-0.754	-0.0109	-1.41 (inactive)
CN1C(=O)C2C=CC(C(O)c3ccco3)N(Nc3ccccc3)C2C1=O (stereo not given)	-1.63 (inactive)	0.335	0.233 (inactive)	0.742 (inactive)	-0.283 (inactive)	1.34 (inactive)	-1.2	-1.76 (inactive)	-3.72 (inactive)	-2.54	-0.835	-1.12	-0.315	-1.34	-0.137	-1.67	-0.783 (inactive)	0.819	-0.101	-0.579 (inactive)
